PubChem BioAssay (NCATS)
A number with no mark means an inactive call. No rule for the calls is given here.

These compounds were tested on HIV-1 nucleocapsid protein NCp7 (binding to TG oligonucleotide) (assay: HIV Nucleocapsid (AID 346;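 also: potency is for inhibitors that block NC binding and lower polarization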)). Settings: HIV-1 NC / fluorescein-TGTGTGTG probe, fluorescence polarization.
Description: NCGC Assay Overview: HIV-1 nucleocapsid protein (HIV-1 NC) is a small (6.5 kDa) basic zinc-finger protein which participates in packaging of viral genomic RNA. The spacing and metal-chelating residues (3 Cys, 1 His) of the Cys-X2-Cys-X4-His-X4-Cys Zn fingers are conserved among all known retroviruses (J. Med. Chem. 1998, 41, 1371-1381). HIV-1 NC was assayed for its binding to the consensus sequence single-stranded 5'-TGTGTGTG. […] High salt was included to increase the stringency of binding and inhibitor screen. Reducing agents and zinc were present to stabilize the nucleocapsid zinc-finger protein.
NCGC Assay Protocol Summary: Buffer. Hepes pH 7.5, 250mM NaCl, 1uM ZnCl2. 0.004% polyethylene glycol 20000. TCEP (100 uM) and 2-Mercaptoethanol (5 mM), added fresh the day of the experiment. Reagents/Controls. 10 nM TG4xF only in columns 3 and 4 as negative control. 10 nM TG4xF/100 nM HIV-1 NC in columns 1, 2, 5-48. Titration of control compound NSC-13778 (from 20 mM, then 1:2) pin-transferred to column 2. Assay Steps. Two uL of reagents were dispensed to 1536-well Kalypsys black plates. The plates were centrifuged for 1 min at 1000 rpm. Compounds and controls (20 nL) were transferred via Kalypsys PinTool. The plates were incubated for 1 hr at room temperature, and then read on ViewLux (Perkin-Elmer). High-throughput CCD imager using fluorescein polarization filter set and 45 seconds exposure time.
Potency is read from the fitted curve at half-maximal effect.

Structure (SMILES) | Potency [µM]
COc1ccc2[nH]cc(CCNc3ncnc4ccc(-c5c(C)noc5C)cc34)c2c1 | > 20
CS(=O)(=O)N1CCC2(CC1)CN(c1ncccn1)C2 | > 20
COc1ccc(CNc2ccnc(-c3cccc(C#N)c3)n2)c(OC)c1 | > 20
COCCn1c(=O)c(-c2ccccc2)nc2cnc(OC)nc21 | > 20
COCC(=O)N1CCC2(CC1)CN(Cc1cc(C(F)(F)F)cc(C(F)(F)F)c1)C2 | > 20
O=c1c(-c2ccc(F)cc2)nc2cnc(Oc3cccc(Cl)c3)nc2n1C[C@H]1CCCO1 | > 20
O=S(=O)(c1ccccc1)N1CCC2(CCN(c3ccncc3)CC2)CC1 | > 20
CNc1nc(-c2ccc(C(=O)N(C)C)cc2)nc2ccccc12 | > 20
O=C(c1ccncc1)N1CCC2(CCCN(Cc3nccs3)C2)CC1 | > 20
COc1ccc(NC(=O)N2CC[C@@]3(CCCN(C(=O)c4cccn4C)C3)C2)cc1 | > 20
CC(C)NC(=O)N1CC2(CCN(C(=O)c3ccco3)CC2)C1 | > 20
COc1cccc(-c2ccc3ncnc(NCCc4c[nH]c5ccc(OC)cc45)c3c2)c1 | > 20
COCCn1c(=O)c(-c2cccc(C#N)c2)nc2cnc(N(C)C)nc21 | > 4
O=C(c1cc(C(F)(F)F)cc(C(F)(F)F)c1)N1CCC2(CCN(Cc3nccs3)CC2)CC1 | > 20
COc1ccccc1-c1nccc(NCc2cccnc2)n1 | > 20
Cc1ccccc1-c1ccc2ncnc(N3CCNCC3)c2c1 | > 20
COCCn1c(=O)c(-c2cc(F)cc(F)c2)nc2cnc(Oc3cccc(Cl)c3)nc21 | > 20
CC(C)NC(=O)N1CCC2(CC1)CCN(C(=O)c1cc(C(F)(F)F)cc(C(F)(F)F)c1)CC2 | > 20
O=C(c1ccncc1)N1CCC2(CC1)CCN(C(c1ccccc1)c1ccccc1)CC2 | > 20
COCCn1c(=O)c(-c2ccc(OC)cc2)nc2cnc(Oc3ccccc3)nc21 | > 20

Structure (SMILES) | Potency [µM]
CN1CCN(c2ncc3nc(-c4cccc(C#N)c4)c(=O)n(CCC#N)c3n2)CC1 | > 20
Cc1nc2cnc(N3CCNCC3)nc2n(-c2ccccc2)c1=O | > 20
CN(Cc1ccco1)c1ncnc2ccc(-c3cccc(C#N)c3)cc12 | > 20
CN(C)C(=O)c1ccc(-c2cncnc2NC2CCNCC2)cc1 | > 20
Cc1cnc(CNc2ccnc(-c3ccccc3C)n2)cn1 | > 20
Cc1noc(C)c1-c1nc(Nc2ccc(F)cc2)c2ccccc2n1 | > 20
COc1ccccc1CCn1c(=O)c(C)nc2cncnc21 | > 20
CN1CCN(c2ncc3nc(-c4cn(C)c5ccccc45)c(=O)n(Cc4cccs4)c3n2)CC1 | > 20
Cc1cccc(CNc2nc(-c3ccccc3CN(C)C)nc3ccccc23)c1 | > 20
O=C(Nc1cccc(F)c1)N1CC[C@@]2(CCCN(S(=O)(=O)c3ccccc3)C2)C1 | > 20
COCC(=O)N1CCC2(CCCN(c3ccccn3)C2)CC1 | > 20
COc1cccc(-c2cncnc2Nc2ccccc2)c1 | > 20
Cn1cccc1C(=O)N1CCC[C@@]2(CCN(Cc3nccs3)C2)C1 | > 20
O=c1cnc2cnc(Nc3ccccc3)nc2n1CCc1ccccc1 | > 20
COc1cccc(Nc2ncc3nc(C)c(=O)n(C4CC4)c3n2)c1 | > 20
CCNc1ncc2nc(-c3ccccc3)c(=O)n(Cc3cccc(OC)c3)c2n1 | > 20
CNc1ccnc(-c2ccccc2CN(C)C)n1 | > 20
O=c1c(-c2cccs2)nc2cnc(N3CCNCC3)nc2n1C1CC1 | > 20
O=C(Nc1ccccc1)N1CC2(CCN(C(=O)c3cccc(F)c3)CC2)C1 | > 20
CC(=O)N1CCC2(CCN(Cc3ccc(C#N)cc3)CC2)CC1 | > 20
